High-throughput results (PubChem BioAssay)
Only some compounds are listed: those with a hit (about 9.2% of all), similar ones and a draw of the others.
SMN2 splice enh: increases expression of the SMN2 splice variant. AID 1458. Potency, µM (highest dose often 46.1 µM), inactives show top-dose activity change, positive = activation, actives largely listed as activators. hit rate 2.8% among 210,000. HEK293 SMN2-luciferase splicing reporter, luminescence, 30-36 h; note: % of control where 0% means no effect; nearly all actives have a fitted effect of over 55% in size
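HEK293 cells carry an SMN2 minigene-luciferase reporter in which exon 7 inclusion puts luciferase in frame. Cells were seeded at 2000 cells/well, attached for 10-12 hours, then exposed to compounds for 30-36 hours at 37C before ONE-Glo luminescence.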
NPC1 prom act: activates the NPC1 promoter; hit rate 2.4% among 320,000; Huh7 NPC1 promoter luciferase reporter, 24 h; Potency, µM (highest dose often 9.22 µM), inactives show at the highest dose activation, actives largely listed as activators; AID 485313; note: % of control where 0% means no effect; nearly all actives have a fitted effect of over 60% in size
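Stable NPC1-promoter luciferase Huh7 line; cpd (DMSO) 24 h, 37 °C, 5% CO2; Amplite luciferase reagent 10 min RT; luminescence readout. qHTS format.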
ELG1 repair inh: ELG1-dependent DNA repair inhibition; HEK293T ELG1-luciferase reporter, luminescence, 16 h; DNA damage induced by 5-fluorouridine; Potency, µM (top dose mostly 46.1 µM), for the others: top-dose activity change, negative = inhibition, actives largely listed as inhibitors; hit rate 2.3% among 330,000; AID 504467; note: % is set by controls: 0 for no effect and ±100 for the full control effect; nearly all actives have a fitted effect of over 55% in size
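Step one: seed 2,000 cells per well. Step two: pin-transfer compound or DMSO alongside 5-fluorouridine. Step three: incubate 16 hr, 37 °C, 5% CO2. Step four: add ONE-Glo, wait 30 min, read luminescence.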
ELG1 genotox: inducers of genotoxicity in HEK293T ELG1-luciferase cells. Potency, µM (titrated, usually from 46 µM), for inactives: at the highest dose activity change, positive = activation, most hits filed as activators. HEK293T ELG1-luciferase reporter, luminescence, 16 h. hit rate 1.3% among 330,000; note: % of control where 0% means no effect; nearly all actives have a fitted effect of over 60% in size
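After overnight (16 hr) compound treatment at 37 °C, ELG1-luciferase HEK293T cells were lysed with ONE-Glo; luminescence quantified 30 min later at room temperature.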
Rab9 prom act: activates the Rab9 promoter; Huh7 Rab9 promoter-luciferase reporter, luminescence, 24 h; hit rate 2.8% among 320,000; Potency, µM (highest dose often 9.22 µM), for the others: at the highest dose activation, negative = inhibition, most hits filed as activators; note: % of control where 0% means no effect; nearly all actives have a fitted effect of over 60% in size
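Huh7 cells stably carrying Rab9 promoter–luciferase reporter, plated 1500 cells/well, compound added after 2 h and incubated 24 h at 37 °C; luciferase luminescence then read after 10 min with detection reagent.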
FLuc modulator: firefly luciferase modulation, counter-screen for miR-21 project. Potency, µM (doses to about 57.5 µM), for the others: at the top dose activity change, negative = inhibition, usual class: inhibitors. purified FLuc, Km substrates, luminescence inhibition. hit rate 6.9% among 360,000. AID 588342;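 note: plate controls were vehicle for no effect and reference inhibitor for full effect; nearly all actives have a fitted effect of over 55% in size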
Target sequence (P08659 whole entry, looked up): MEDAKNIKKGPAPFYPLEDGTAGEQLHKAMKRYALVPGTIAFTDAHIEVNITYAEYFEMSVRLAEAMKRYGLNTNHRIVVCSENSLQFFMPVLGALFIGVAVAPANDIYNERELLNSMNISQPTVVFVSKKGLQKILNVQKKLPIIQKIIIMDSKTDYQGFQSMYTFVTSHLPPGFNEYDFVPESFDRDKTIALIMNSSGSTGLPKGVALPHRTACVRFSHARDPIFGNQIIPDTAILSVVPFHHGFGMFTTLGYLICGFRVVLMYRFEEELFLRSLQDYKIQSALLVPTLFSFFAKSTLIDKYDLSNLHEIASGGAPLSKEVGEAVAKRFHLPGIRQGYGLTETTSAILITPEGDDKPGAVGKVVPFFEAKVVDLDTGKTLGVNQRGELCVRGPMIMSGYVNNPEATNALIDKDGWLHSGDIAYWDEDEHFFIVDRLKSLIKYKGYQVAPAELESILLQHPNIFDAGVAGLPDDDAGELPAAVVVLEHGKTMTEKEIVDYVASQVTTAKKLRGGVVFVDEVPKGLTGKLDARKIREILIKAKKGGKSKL
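Biochemical qHTS of compounds, final roughly 60 µM downward over six points, against 10 nM purified firefly luciferase using Km concentrations of substrates (10 uM D-luciferin, 10 uM ATP) in Tris acetate pH 7.5 buffer; luminescence output.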
Active calls of the source: *; ? = inconclusive; nt = no result given. Calls come from the whole dose curve; as a rule, active = well fitted curve in the direction sought with a large enough effect; inconclusive = small, poorly fitted or top-dose-only effect, or another doubt; inactive = no such curve, though single readings can be large; an effect the other way counts as inactive or inconclusive. Potency is the fitted concentration of half-maximal effect.

SMILES	SMN2 splice enh	NPC1 prom act	ELG1 repair inh	ELG1 genotox	Rab9 prom act	FLuc modulator
O=C(NCc1cccs1)c1ccc(CSc2nc3cccnc3n2Cc2ccccc2F)cc1	nt	nt	nt	nt	nt	-17%
O=C(NCc1cccs1)Nc1cccs1	2%	11%	17%	0%	12%	?
Cc1ccc(C(=O)Nc2c(-c3ccccc3)nc3ccccn23)cc1C	-7%	nt	nt	nt	nt	-6%
CC(NC(=O)c1cc(-c2ccc3c(c2)OCO3)nc2ccccc12)C(C)(C)C (stereo not given)	6%	0%	-2%	0%	-3%	-14%
CN(C(=O)c1cccc(Nc2ccc(-c3ccc4c(c3)OCCO4)nn2)c1)C1CCCCC1	-59%	?	?	-21%	?	0.95µM*
O=C(NCC(c1cccnc1)N1CCN(Cc2ccccc2)CC1)C(=O)Nc1cccc(F)c1 (stereo not given)	nt	nt	nt	nt	nt	-11%
COc1ccc(C(=O)Nc2ccccc2C(=O)Nc2ccncc2)cc1	nt	?	?	?	?	1.7µM*
CCc1ccc2nc(N3CCN(C(=O)C(C)(C)C)CC3)sc2c1	nt	27%	14%	0%	22%	15µM*
Cc1ccsc1CN(C(=O)c1ccc(OCC(C)C)cc1)C1CCS(=O)(=O)C1 (stereo not given)	-44%	nt	nt	nt	nt	2%
CCN(C[C@H]1N[C@@](C)(C(=O)OC)[C@H]2C(=O)N(Cc3ccccc3)C(=O)[C@@H]12)S(=O)(=O)c1ccccc1	nt	nt	2%	-1%	nt	nt
O=C(Nc1ccccc1C(=O)O)c1cccc(S(=O)(=O)N2CCCC2)c1	6%	nt	nt	nt	nt	12µM*
O=C1c2ccccc2C(O)N1c1cccnc1 (stereo not given)	2%	0%	12%	1%	-9%	-2%
Cc1sc2ncnc(N3CCC(C(=O)N(CC(C)C)c4nc5ccccc5s4)CC3)c2c1C	nt	-4%	-29%	?	-2%	-2%
COc1ccccc1CNC(=O)c1cnc2sc(N3CCCCCC3)nn2c1=O	nt	nt	nt	nt	nt	-14%
COc1cccc(CNCCSc2nnnn2-c2ccccc2)c1OC	nt	nt	nt	nt	nt	5%
COc1ccccc1NC(=O)c1cc(-c2cc(OC)c(OC)c(OC)c2)nc2ccccc12	nt	-2%	?	-2%	-4%	-2%
Cc1onc(-c2ccccc2Cl)c1C(=O)Nc1ccc(-c2cn3cccnc3n2)cc1	-19%	-3%	13µM*	-8%	11%	-10%
N#C/C(=N\O)c1nc(-c2ccccc2)cs1	-9%	1%	-4%	0%	1%	-11%
Nc1[nH]c(N=NC(=O)c2ccc(F)cc2)c2ccccc12	nt	?	?	?	4µM*	7.6µM*
O=C(O)Cc1ccc(NC(=O)c2cccc(NC(=O)c3ccco3)c2)cc1	nt	-3%	6%	4%	-2%	17µM*
CCN(CC)c1ccc(N=Cc2ccccc2[N+](=O)[O-])cc1	-22%	-1%	-3%	-7%	3%	3.8µM*
CN(C)c1ccc(/C=N/OC(=O)Nc2ccccc2)cc1	nt	0.71µM*	?	?	0.45µM*	1.1µM*
O=C(NCCCO)Nc1ccc2nc(-c3ccco3)c(-c3ccco3)nc2c1	-20%	0%	-8%	2%	7%	11µM*
O=C(Nc1ccc(C(=O)N2CCCCC2)cc1)c1nsc2ccccc12	nt	nt	nt	nt	nt	1.3µM*
O=C(Nc1cccc2cccnc12)c1ccc(Cl)cc1	nt	7%	?	13%	10%	30µM*
CCC(=O)Nc1ccc(C2C(=O)c3ccccc3C2=O)cc1	nt	0.79µM*	?	?	?	1.3µM*
COc1cccc(NC(=O)CSc2nc3n[nH]c(C)c3c(=N)n2-c2cccc(OC)c2)c1	13%	1%	?	-7%	-1%	2%
CC(CC(=O)Nc1nc2ccccc2[nH]1)c1ccccc1 (stereo not given)	?	4.5µM*	?	?	4µM*	12µM*
Cc1cccnc1NC(=O)Nc1cccs1	13%	14%	?	17%	11%	12µM*
O=C(Nc1nc2ccccc2[nH]1)NC1CCCCC1	nt	0.45µM*	?	2.6µM*	0.4µM*	1.5µM*
